Records with an inconclusive call do not appear. The source made the active and inactive calls. Unless noted, calls follow the shape of the dose curve; as a rule, active = well fitted curve in the direction sought with a large enough effect; inconclusive = small, poorly fitted or top-dose-only effect, or another doubt; inactive = no such curve, though single readings can be large; an effect the other way counts as inactive or inconclusive.
What was measured:
[1] = qHTS Assay for Identification of Small Molecule Antagonists for NFkB Signaling Pathway (AID 895; active = well fitted inhibition curve with a large enough effect in the signal ratio, with a control signal flat, not every such curve was filed as active; the % refers to the signal ratio; also: potency is read from the fitted curve at half-maximal effect)
Procedure, shortened: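 Beta-lactamase reporter read-out (460 and 530 nm emission ratio, 405 nm excitation, 2 hrs substrate loading RT) after 5 hr stimulation with 10 pM TNF alpha in compound-treated NFkB-bla ME-180 cells in low-serum medium.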

[2] = Confirmation and Secondary Assay for Modulators of Hemoglobin Beta Chain Splicing at IVS2 654 locus (AID 910);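 also: HeLa cells stably carrying EGFP split by mutant beta-globin IVS2-654 intron; per-well total GFP intensity by laser scanning cytometry after 2-day treatment; % of control where 0% means no effect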
Procedure, shortened: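 Readout: per-well total peak green fluorescence (488 nm ex, 500–520 nm em) from objects 5–250 µm, reflecting correct splicing of an EGFP-654 reporter. Compounds were applied for 2 days at 37 °C to overnight-plated HeLa EGFP-654 cells; controls were DMSO and 500 nM IVS2-654 PNA.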

[3] = qHTS Assay for Identification of Small Molecule Agonists for Hypoxia Response Element Signaling Pathway (AID 914; active = well fitted activation curve with a large enough effect in the signal ratio, with a control signal flat, not every such curve was filed as active; the % refers to the signal ratio; also: % of control where 0% means no effect); conditions: ME-180 (cervical carcinoma) HRE-bla reporter, beta-lactamase ratio, CoCl2, 17 h; activation: hits give high values
Procedure, shortened: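 AC50 values come from titration-series %Activity, taken as the 460/530nm ratio of CCF4 fluorescence (excitation 405nm). CellSensor HRE-bla ME-180 cells were treated 17 hours at 37 C with compound plus an EC50 level of CoCl2.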

[4] = qHTS Assay for Identification of Small Molecule Agonists for Thrombopoietin (TPO) Signaling Pathway (AID 917); also: % is scaled to controls: 0 for no effect and ±100 for the full control effect
Procedure, shortened: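 Quantitative HTS for pathway activators: compounds were pin-transferred onto IL-3-starved Ba/F3 cells expressing human TPO receptor, TPO was added at its EC50 (26 pM final), and after 24 hrs at 37 C reporter luciferase was measured.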

[5] = Confirmation and Secondary Assay for Modulators of Hemoglobin Beta Chain Splicing at IVS2 705 locus (AID 930);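 also: HeLa cells stably expressing the EGFP-705 splicing reporter; series mostly up to about 46 µM; % of control where 0% means no effect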
Procedure, shortened: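 Restored EGFP fluorescence after 2-day compound exposure reports splicing correction in IVS2-705 EGFP reporter HeLa cells; positive control was 500 nM splice-blocking PNA oligo. Signal measured as well total peak GFP intensity (488 nm excitation).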

[6] = biological target: Muscarinic acetylcholine receptor M1 (Rattus norvegicus) (UniProt P08482); test: qHTS Assay for Antagonists of Acetylcholine Muscarinic M1 Receptor: Measurement of IP-One Response (AID 944); also: nearly all actives have a fitted effect of over 75% in size
Muscarinic acetylcholine receptor M1 (Rattus norvegicus), sequence (P08482 whole entry, looked up): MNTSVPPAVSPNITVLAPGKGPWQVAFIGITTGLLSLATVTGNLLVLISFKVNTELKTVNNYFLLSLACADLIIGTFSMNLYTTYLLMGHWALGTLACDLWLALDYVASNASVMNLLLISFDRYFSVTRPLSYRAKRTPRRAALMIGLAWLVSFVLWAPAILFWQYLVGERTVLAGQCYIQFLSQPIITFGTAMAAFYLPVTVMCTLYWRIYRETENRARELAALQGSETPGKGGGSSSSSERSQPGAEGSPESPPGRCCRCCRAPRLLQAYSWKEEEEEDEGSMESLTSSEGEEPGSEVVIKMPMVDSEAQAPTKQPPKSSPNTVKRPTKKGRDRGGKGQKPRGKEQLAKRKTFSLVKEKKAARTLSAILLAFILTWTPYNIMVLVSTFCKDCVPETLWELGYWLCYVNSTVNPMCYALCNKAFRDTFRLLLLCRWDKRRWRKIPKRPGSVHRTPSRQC
Procedure, shortened: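 Antagonism was measured as loss of carbachol-driven (EC80) IP1 accumulation in CHO cells carrying rat M1, using a homogeneous IP-One TR-FRET kit read at 620 and 665 nm.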

[7] = biological target: Pyruvate kinase (Leishmania mexicana) (UniProt Q27686); test: qHTS Validation Assay for Inhibitors of Leishmania Mexicana Pyruvate Kinase (AID 945);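 also: 0% = DMSO only neutral control wells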
Pyruvate kinase (Leishmania mexicana), sequence (Q27686 2-499 E452W): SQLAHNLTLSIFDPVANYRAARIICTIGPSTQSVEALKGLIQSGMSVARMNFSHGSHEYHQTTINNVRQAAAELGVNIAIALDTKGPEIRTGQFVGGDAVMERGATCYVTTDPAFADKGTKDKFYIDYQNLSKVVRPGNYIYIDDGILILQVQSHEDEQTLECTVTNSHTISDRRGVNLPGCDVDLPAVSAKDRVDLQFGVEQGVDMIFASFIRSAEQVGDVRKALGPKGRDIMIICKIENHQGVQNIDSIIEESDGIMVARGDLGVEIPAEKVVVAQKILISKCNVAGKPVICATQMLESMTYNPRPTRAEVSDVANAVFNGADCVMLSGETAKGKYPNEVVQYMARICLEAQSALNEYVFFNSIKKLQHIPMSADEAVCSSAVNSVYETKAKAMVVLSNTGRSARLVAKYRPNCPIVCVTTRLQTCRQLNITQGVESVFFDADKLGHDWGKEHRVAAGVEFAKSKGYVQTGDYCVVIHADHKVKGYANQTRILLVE
Procedure, shortened: (§1)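 Purified LmPYK (E451W mutant, 0.2 nM) was incubated 1 h at room temperature with 0.5 mM PEP and 0.1 mM ADP in 50 mM imidazole pH 7.2, 50 mM KCl, 7 mM MgCl2; ATP formed was read by PKLight luminescence, normalized to DMSO wells.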

[8] = biological target: Pyruvate kinase PKM (Homo sapiens) (UniProt P14618); test: qHTS Assay for Activators of Human Muscle Pyruvate Kinase (AID 954; active = well fitted curve in the direction sought with a large enough effect, not every such curve was filed as active;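 also: 0% = uninhibited enzyme and -100% = no enzyme or full thiadiazolimine inhibition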)
Pyruvate kinase PKM (Homo sapiens), sequence (P14618 whole entry, looked up): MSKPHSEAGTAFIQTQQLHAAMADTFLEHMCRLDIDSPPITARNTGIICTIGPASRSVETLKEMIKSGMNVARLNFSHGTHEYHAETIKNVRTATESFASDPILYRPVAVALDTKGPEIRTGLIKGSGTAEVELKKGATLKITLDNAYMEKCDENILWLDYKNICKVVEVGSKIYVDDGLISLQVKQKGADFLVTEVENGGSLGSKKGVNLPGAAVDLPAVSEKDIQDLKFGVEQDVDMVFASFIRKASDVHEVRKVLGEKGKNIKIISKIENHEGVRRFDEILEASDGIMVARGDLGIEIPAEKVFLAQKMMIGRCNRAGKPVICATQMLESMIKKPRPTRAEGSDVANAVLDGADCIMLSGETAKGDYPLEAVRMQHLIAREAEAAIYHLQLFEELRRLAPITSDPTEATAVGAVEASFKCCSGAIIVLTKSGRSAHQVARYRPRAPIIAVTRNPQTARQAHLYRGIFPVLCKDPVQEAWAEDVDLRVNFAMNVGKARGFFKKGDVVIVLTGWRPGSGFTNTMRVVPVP
Procedure, shortened: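 Screening used highly purified human pyruvate kinase M2 under submaximal activity, with PEP at its Km and ADP below Km. After an hour at room temperature, ATP was read by luciferase luminescence.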

[9] = biological target: Muscarinic acetylcholine receptor M1 (Rattus norvegicus) (UniProt P08482); test: qHTS Assay for Antagonists of Acetylcholine Muscarinic M1 Receptor: Kinetic Measurement of Intracellular Calcium Response (AID 943);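 also: Fluo-4 calcium signal as peak divided by basal fluorescence over 4 min; series mostly up to about 35 µM; nearly all actives have a fitted effect of over 75% in size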
Procedure, shortened: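 Quantitative HTS in CHO-M1 (rat receptor) cells: 10 min compound exposure ahead of 100 nM carbachol, Fluo-4 fluorescence followed 4 min, value expressed as peak-to-basal ratio.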

[10] = biological target: Cytochrome P450 2C19 (Homo sapiens) (UniProt P33261); test: qHTS Assay for Inhibitors and Substrates of Cytochrome P450 2C19 (AID 899); also: nearly all actives have a fitted effect of over 60% in size; also: potency is read from the fitted curve at half-maximal effect
Cytochrome P450 2C19 (Homo sapiens), sequence (P33261 whole entry, looked up): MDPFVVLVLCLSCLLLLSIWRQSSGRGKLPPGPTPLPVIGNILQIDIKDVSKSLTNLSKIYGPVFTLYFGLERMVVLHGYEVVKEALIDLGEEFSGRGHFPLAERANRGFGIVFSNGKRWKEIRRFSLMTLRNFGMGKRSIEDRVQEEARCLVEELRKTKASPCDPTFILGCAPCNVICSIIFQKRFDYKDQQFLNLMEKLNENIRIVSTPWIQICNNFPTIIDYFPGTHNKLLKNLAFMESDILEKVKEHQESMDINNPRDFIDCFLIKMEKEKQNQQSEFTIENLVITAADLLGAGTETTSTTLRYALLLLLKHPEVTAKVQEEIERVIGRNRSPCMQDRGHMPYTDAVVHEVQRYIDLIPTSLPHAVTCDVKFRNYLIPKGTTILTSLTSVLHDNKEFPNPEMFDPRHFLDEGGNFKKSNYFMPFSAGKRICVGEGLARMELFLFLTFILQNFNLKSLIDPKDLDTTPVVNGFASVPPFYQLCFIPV
Procedure, shortened: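 Luminescence readout of luciferin formed from 10uM Luciferin-H EGE (KM level) by 5 nM CYP2C19 in 50mM KPO4. 60 min NADPH-driven reaction at 37C after 10 min compound preincubation; data scaled to 57uM ketoconazole inhibition.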

[11] = biological target: Pyruvate kinase (Leishmania mexicana) (UniProt Q27686); test: qHTS Validation Assay for Activators of Leishmania Mexicana Pyruvate Kinase (AID 959)
Procedure, shortened: as §1

[12] = qHTS Assay for Identification of Small Molecule Antagonists for Thrombopoietin (TPO) Signaling Pathway (AID 918); conditions: TPO-dependent cell signaling reporter, antagonist mode; also: potency is read from the fitted curve at half-maximal effect; nearly all actives have a fitted effect of over 60% in size
Procedure, shortened: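 Antagonist mode at EC50 TPO (26 pM) in IL-3-free medium; murine Ba/F3 cells with human TPO receptor and GPIIb-promoter luciferase, 24 hrs at 37 C before luminescent detection.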

NC1(C(=O)O)CC1
inactive: Potency [1] | Potency [2] | activation [3] -20.7% | Potency [4] | outcome [5] | Potency [6] | Potency [7] | outcome [8]

Cn1c(=O)[nH]c2ncn(C)c2c1=O
inactive: Potency [1] | Potency [2] | Potency [4] | outcome [5] | Potency [9] | Potency [6] | Potency [7]

NC/C=C\C(=O)O
inactive: Potency [1] | Potency [10] | Potency [2] | Potency [4] | outcome [5] | Potency [6] | Potency [7] | outcome [8]

CC[C@H](NC(=O)c1c(C)c(-c2ccccc2)nc2ccccc12)c1ccccc1
active: Potency [1] 12.6 µM | Potency [10] 25.1 µM
inactive: Potency [4] | Potency [6] | Potency [7] | outcome [8]

NC1(C(=O)O)CCCCC1
inactive: Potency [1] | Potency [10] | Potency [4] | Potency [6] | Potency [7] | outcome [8]

O=[N+]([O-])c1cccc2cn[nH]c12
inactive: Potency [1] | Potency [10] | Potency [2] | Potency [4] | outcome [5] | Potency [6] | Potency [7] | outcome [8]

N[C@H](C(=O)O)c1cc(O)cc(O)c1
inactive: Potency [1] | Potency [10] | Potency [4] | Potency [9] | Potency [6] | Potency [7] | outcome [8]

O=C(O)C1=CCCNC1
inactive: Potency [1] | Potency [2] | Potency [4] | outcome [5] | Potency [6] | Potency [7] | outcome [8]

Cc1nc(N=Nc2ccc(C(=O)O)cc2)c(COP(=O)(O)O)c(C=O)c1O
active: Potency [11] 5.01 µM
inactive: Potency [1] | Potency [10] | Potency [4] | Potency [6] | Potency [7] | outcome [8]

CC(=O)NCCc1c[nH]c2ccc(O)cc12
inactive: Potency [1] | Potency [2] | Potency [4] | outcome [5] | Potency [9] | Potency [6] | Potency [7] | outcome [8]

CCN1C(=O)C=CC1=O
inactive: Potency [1] | activation [3] 23.4% | Potency [9] | Potency [6] | Potency [7] | outcome [8]
active: Potency [12] 1.58 µM
